{"source": "paper PMC8384837", "about": "“Expanding the binding specificity for RNA recognition by a PUF domain”", "assay_in_all_cases": "yeast three-hybrid, YBZ-1, SC-Leu-His + 0.5 mM 3-AT, 4 days", "settings_in_all_cases": "tags: N-Gal4 AD-HA kept; label: inside an RPR1-promoter hybrid RNA with tandem MS2 sites; ssRNA", "key": {"[1]": {"target": "PUM1 PUF domain R7-RPI (Homo sapiens, UniProt Q14671 828-1176, S1079R;N1080P;E1083I)", "method_in_brief": "(§1)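 A centromeric plasmid in strain YBZ-1 co-expressed Pumilio-1 PUF domain libraries, randomized at the three base-contacting residues of each repeat, with matching RNA elements; the strain carries a LexA–MS2 coat fusion and a HIS3 reporter. After four days on SC-Leu (input) or SC-Leu-His + 0.5 mM 3-AT (selection), the repeat regions were PCR-amplified and Illumina-sequenced. The interaction score is the log change in variant frequency from input to selection, using log2 and a pseudocount of 1 where absent.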"}, "[2]": {"target": "T1, PUM1 PUF domain R6-HWC (Homo sapiens, UniProt Q14671 828-1176, N1043H;Y1044W;Q1047C)", "T1 sequence": "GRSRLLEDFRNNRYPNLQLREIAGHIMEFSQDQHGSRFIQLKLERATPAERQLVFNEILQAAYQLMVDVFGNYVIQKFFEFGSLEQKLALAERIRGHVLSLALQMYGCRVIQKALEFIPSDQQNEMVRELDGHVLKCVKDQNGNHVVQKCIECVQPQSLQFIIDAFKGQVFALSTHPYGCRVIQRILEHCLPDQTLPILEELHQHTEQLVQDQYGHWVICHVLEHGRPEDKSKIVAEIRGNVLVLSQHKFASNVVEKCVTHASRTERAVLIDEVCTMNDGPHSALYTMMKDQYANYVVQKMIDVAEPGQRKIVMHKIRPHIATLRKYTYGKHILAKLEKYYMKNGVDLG", "method_in_brief": "as §1"}, "[3]": {"target": "PUM1 PUF domain R8-KRY (Homo sapiens, UniProt Q14671 828-1176, N1122K;Y1123R;Q1126Y)", "method_in_brief": "as §1"}, "[4]": {"target": "PUM1 PUF domain R8-PRR (Homo sapiens, UniProt Q14671 828-1176, N1122P;Y1123R;Q1126R)", "method_in_brief": "as §1"}, "[5]": {"target": "PUM1 PUF domain R4-TRT (Homo sapiens, UniProt Q14671 828-1176, N971T;H972R;Q975T)", "method_in_brief": "as §1"}, "[6]": {"target": "PUM1 PUF domain R5-CSR (Homo sapiens, UniProt Q14671 828-1176, R1008S;Q1011R)", "method_in_brief": "as §1"}, "[7]": {"target": "PUM1 PUF domain R5-RQW (Homo sapiens, UniProt Q14671 828-1176, C1007R;R1008Q;Q1011W)", "method_in_brief": "as §1"}}}
{"sequence": "GGCUAGAACUAGUGGAUCCCCCGGCGCCCGGCGGCUCGAGCCCGGGUAAGUCUAAAUAGUCUGCAUGCCGCCGGGCGCCAUGCCUGCAGGUCGACUCUAGAAAACAUG", "values": [{"measurement": "binding signal", "setting": "[1]", "result": "0.71 log2 enrichment (interaction score)"}]}
{"sequence": "GGCUAGAACUAGUGGAUCCCCCGGCGCCCGGCGGCUCGAGCCCGGGUAAGUUUAAAUAGUCUGCAUGCCGCCGGGCGCCAUGCCUGCAGGUCGACUCUAGAAAACAUG", "values": [{"measurement": "binding signal", "setting": "[1]", "result": "2.52 log2 enrichment (interaction score)"}]}
{"sequence": "GGCUAGAACUAGUGGAUCCCCCGGCGCCCGGCGGCUCGAGCCCGGGUAAGUGAAAAUAGUCUGCAUGCCGCCGGGCGCCAUGCCUGCAGGUCGACUCUAGAAAACAUG", "values": [{"measurement": "binding signal", "setting": "[2]", "result": "6.25 log2 enrichment (interaction score)"}]}
{"sequence": "GGCUAGAACUAGUGGAUCCCCCGGCGCCCGGCGGCUCGAGCCCGGGUAAGCGUAAAUAGUCUGCAUGCCGCCGGGCGCCAUGCCUGCAGGUCGACUCUAGAAAACAUG", "values": [{"measurement": "binding signal", "setting": "[3]", "result": "3.46 log2 enrichment (interaction score)"}, {"measurement": "binding signal", "setting": "[4]", "result": "4.08 log2 enrichment (interaction score)"}]}
{"sequence": "GGCUAGAACUAGUGGAUCCCCCGGCGCCCGGCGGCUCGAGCCCGGGUAAGUGUAAAUAGUCUGCAUGCCGCCGGGCGCCAUGCCUGCAGGUCGACUCUAGAAAACAUG", "values": [{"measurement": "binding signal", "setting": "[5]", "result": "2.59 log2 enrichment (interaction score)"}, {"measurement": "binding signal", "setting": "[6]", "result": "1.42 log2 enrichment (interaction score)"}, {"measurement": "binding signal", "setting": "[4]", "result": "3.57 log2 enrichment (interaction score)"}]}
{"sequence": "GGCUAGAACUAGUGGAUCCCCCGGCGCCCGGCGGCUCGAGCCCGGGUAAGUGUUAAUAGUCUGCAUGCCGCCGGGCGCCAUGCCUGCAGGUCGACUCUAGAAAACAUG", "values": [{"measurement": "binding signal", "setting": "[7]", "result": "2.23 log2 enrichment (interaction score)"}]}
{"sequence": "GGCUAGAACUAGUGGAUCCCCCGGCGCCCGGCGGCUCGAGCCCGGGUAAGUGUCAAUAGUCUGCAUGCCGCCGGGCGCCAUGCCUGCAGGUCGACUCUAGAAAACAUG", "values": [{"measurement": "binding signal", "setting": "[7]", "result": "1.8 log2 enrichment (interaction score)"}, {"measurement": "binding signal", "setting": "[6]", "result": "4.8 log2 enrichment (interaction score)"}]}
